Screens from PubChem BioAssay.
DT40 TDP1 CPT = growth inhibition of DT40 Tdp1-/-;hTDP1 cells with camptothecin (screen for TDP1 inhibitors); chicken DT40 Tdp1-/-;hTDP1 cells + 20 nM CPT, ATP luminescence, 48 h; Potency, µM (highest dose often 46.2 µM), inactives show at the highest dose activity change, negative = growth inhibition, usual class: inhibitors; hit rate 12% among 420,000; note: potency is the fitted concentration of half-maximal effect; nearly all actives have a fitted effect of over 55% in size
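Chicken DT40 Tdp1-/- cells stably complemented with human TDP1 were seeded at 400 cells/well in medium containing 20 nM camptothecin, exposed to pin-transferred compounds, and grown at 37 °C for at least 48 hr. Viability was read as ATP luminescence.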
HT1080NT lethal = kills 2HG-producing HT-1080-NT fibrosarcoma cells; HT-1080-NT fibrosarcoma viability, CellTiter-Glo ATP luminescence, 48 h; Potency, µM (titrated, usually from 46.1 µM), inactives show at the top dose activity, negative = less viability, actives largely listed as cytotoxic; hit rate 1.6% among 360,000;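 note: NT is the 2HG producing partner of a matched IDH1 knockdown line; potency is the fitted concentration of half-maximal effect; 0% = DMSO-treated cells and -100% = media-only wells without cells; nearly all actives have a fitted effect of over 55% in size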
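A 48-hour cytotoxicity screen used HT-1080-NT cells plated 2 hours before compound delivery. ATP-based CellTiter-Glo luminescence measured viability, normalized to DMSO and no-cell controls.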
HT1080 IDH1KD tx = toxicity to HT-1080 IDH1 knockdown cells (counter line); HT-1080 IDH1 knockdown viability, ATP luminescence, 48 h; Potency, µM (top dose mostly 46.1 µM), without a hit: at the top dose activity, negative = toxicity, usual class: cytotoxic; hit rate 2% among 360,000; AID 686971;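 note: potency is the fitted concentration of half-maximal effect; 0% = DMSO wells and -100% = cell-free medium wells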
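Viability of IDH1-knockdown HT-1080 fibrosarcoma cells was assessed by CellTiter-Glo after 48 h at 37 °C with titrated compound; concentration-effect curves were classified by fit quality and response size.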
ALOX12 inh = inhibitors of human 12S-lipoxygenase ALOX12. P18054. purified 12hLO, xylenol orange hydroperoxide absorbance. Potency, µM (highest dose often 108 µM), for the others: at the highest dose activity change, negative = inhibition, usual class: inhibitors. hit rate 1.1% among 580,000. AID 1671190; note: potency is the fitted concentration of half-maximal effect
Target sequence (P18054 whole entry, looked up): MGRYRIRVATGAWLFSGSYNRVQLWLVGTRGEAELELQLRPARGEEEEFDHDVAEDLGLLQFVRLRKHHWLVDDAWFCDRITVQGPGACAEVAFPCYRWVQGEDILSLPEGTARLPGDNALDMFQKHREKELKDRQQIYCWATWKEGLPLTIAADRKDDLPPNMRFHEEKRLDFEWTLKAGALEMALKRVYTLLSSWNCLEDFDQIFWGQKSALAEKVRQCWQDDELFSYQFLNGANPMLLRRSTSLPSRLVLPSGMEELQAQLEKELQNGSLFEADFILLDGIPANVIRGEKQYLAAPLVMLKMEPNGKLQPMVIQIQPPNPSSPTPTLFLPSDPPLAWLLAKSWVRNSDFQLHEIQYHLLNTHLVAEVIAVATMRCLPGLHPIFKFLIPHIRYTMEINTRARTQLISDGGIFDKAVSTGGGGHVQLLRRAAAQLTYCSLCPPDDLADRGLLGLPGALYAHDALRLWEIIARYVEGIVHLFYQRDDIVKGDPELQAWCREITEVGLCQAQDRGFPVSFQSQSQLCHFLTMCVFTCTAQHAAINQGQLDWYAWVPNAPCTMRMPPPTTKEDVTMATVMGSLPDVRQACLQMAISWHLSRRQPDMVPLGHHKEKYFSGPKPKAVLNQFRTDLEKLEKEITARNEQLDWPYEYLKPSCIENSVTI
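Hydroperoxide product was detected by ferrous iron/xylenol orange as the 573 to 405 nm absorbance ratio. Arachidonic acid at 40 uM (final) was turned over for 30 min at room temperature by 150 nM human 12hLO, pH 7.0 Hepes buffer, after 15 min compound preincubation.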
TDP1 cell noCPT = qHTS for Inhibitors of human tyrosyl-DNA phosphodiesterase 1 (TDP1): qHTS in cells in absence of CPT. DT40 Tdp1-/- hTDP1 cells, no CPT, ATP luminescence, 48 h. Potency, µM (top dose mostly 46.2 µM), inactives show top-dose activity change, negative = growth inhibition, most hits filed as inhibitors. hit rate 15% among 420,000; note: potency is the fitted concentration of half-maximal effect; nearly all actives have a fitted effect of over 55% in size
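Camptothecin absent (DMSO only). Human TDP1-complemented DT40 knockout cells, 400 cells/well, 37 °C for minimum 48 hr; ATP measured via CellTiter-Glo, 30 min dark incubation, luminescence.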
IL-1B inflam inh = inhibitors of inflammasome signaling (IL-1 beta secretion); activity change, % at 57.5 µM; hit rate 4.7% among 360,000; THP-1 LPS/ATP IL-1B secretion, AlphaLISA, 16 h; active compounds read low; in the data active = activity change below about -50%; inconclusive = mostly about -30% to -49%
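Secreted IL-1B measured by AlphaLISA bead assay after 16 h compound exposure of THP-1 cells; compounds (final up to 57.5 uM) added 1 h before LPS (250 ng/mL) and ATP (1.25 mM) stimulation; lower signal means less secretion.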
* marks the source's active call; other numbers are inactive results; ? = inconclusive; / = no result shown; [ ] = remark or other dose. The entries come from a sample that favours hits as a whole. Unless noted, calls come from the whole dose curve; as a rule, active = well fitted curve in the direction sought with a large enough effect; inconclusive = small, poorly fitted or top-dose-only effect, or another doubt; inactive = no such curve, though single readings can be large; an effect the other way counts as inactive or inconclusive. Unless noted, % is set by controls: 0 for no effect and ±100 for the full control effect.

SMILES	DT40 TDP1 CPT	HT1080NT lethal	HT1080 IDH1KD tx	ALOX12 inh	TDP1 cell noCPT	IL-1B inflam inh
O=C(c1cccc(Cl)c1)N1CCC2(C1)C(=O)N(CCc1ccccc1)c1ccccc12 (stereo not given)	/	/	/	-9%	/	/
CCCCc1ccc(NC(=O)N[C@H](C(=O)O)C(C)CC)cc1 (stereo not given in full)	?	15%	14%	298%	10µM*	17
Cc1cccc(C(=O)NC2CCN(c3cc(-c4ccc(F)cc4)[nH]n3)C2)c1 (stereo not given)	/	/	/	12%	/	/
Cc1ccccc1-n1c(C)nnc1SCC(=O)Nc1c(C#N)c(C)c(C)n1Cc1ccco1	/	/	/	-16%	/	/
Cc1cccc(C)c1NC(=O)COC(=O)/C=C/c1ccc(S(=O)(=O)N2CCOCC2)cc1	-5%	0%	1%	-2%	-5%	0
CC1CCN(CCCNC(=O)c2cc3c(s2)-c2ccccc2OC3)CC1	?	23µM*	?	-6%	?	-27
O=C(Nc1ccc(F)cc1)Nc1csc2ccccc12	23µM*	?	?	-2%	23µM*	/
O=C(Nc1cc2ccc(O)cc2oc1=O)c1ccccc1	-1%	/	/	-29%	-18%	/
COc1cccc(CN2C(=O)C(C)N(C(=O)c3c(F)cccc3F)c3ccccc32)c1 (stereo not given)	23µM*	?	-26%	21%	10µM*	-14
CC1(C)N=C(N)N=C(N)N1c1ccc(OCC(=O)N2CCOCC2)c(Cl)c1	0.41µM*	0.52µM*	0.13µM*	-25%	0.37µM*	2
Cc1ccc(O)c(C(=O)c2cc(C#N)c(=O)n(Cc3ccccc3)c2)c1	16µM*	-7%	?	-15%	9.2µM*	4
Cc1ccc(-n2c(=O)[nH]c3cc(C(=O)NCCc4ccccc4)ccc3c2=O)cc1	1%	/	/	7%	-25%	/
Oc1ccccc1C=Nc1cccc2ccccc12	-2%	-3%	-12%	140%	-2%	14
Cc1cccc(Cl)c1NC(=O)N1CCC2(CCCN(C(C)C)C2=O)C1 (stereo not given)	/	/	/	51%	/	/
CCCCNC(=O)Cn1ncc2c(C)n(Cc3cccc(Cl)c3)c(C)c2c1=O	23µM*	/	/	-1%	21µM*	/
Cc1ccc(-c2noc(CSc3nnnn3C3CCCCC3)n2)cc1	21µM*	-14%	-6%	-14%	?	9
CCC(C)(C)n1nnnc1CN(Cc1ccco1)Cc1cc2cc3c(cc2[nH]c1=O)OCO3	21µM*	6%	5%	/	16µM*	?
CN(C)CCNC(=O)Cc1c[nH]c2ncc(-c3ccccc3)cc12	/	/	/	11%[176 µM]	/	/
COC(=O)c1scc(-c2ccccc2)c1S(=O)(=O)Nc1cccc(C)c1C	?	/	/	-24%	26µM*	/
Cc1ccc(-n2nc(C)c3c(C)c(CCC(=O)NCc4ccccc4Cl)c(C)nc32)cc1	16µM*	/	/	?	?	/
CCOc1ccc(-c2c(=O)n(O)c3ccccc3[n+]2[O-])cc1	?	-2%	2%	0%	13µM*	-1
O=C(NCc1ccco1)c1cnn2c(C(F)(F)F)cc(-c3cccs3)nc12	15µM*	-16%	-12%	-27%	21µM*	-16
O=C(c1cc2ccccc2cc1O)N1CCN(c2cccc(Cl)c2)CC1	?	11%	2%	-25%	?	-1
CC(C)Oc1ccc(C(=O)Nc2nc3ccccc3[nH]2)cc1	18µM*	?	?	-1%	9.2µM*	-4
CCc1ccc2c(c1)NC(=O)C2(C)Cc1ccc(C(F)(F)F)o1 (stereo not given)	23µM*	-29%	?	?	?	4
